Assay results reported in PubChem BioAssay AID1159580 (chemical genetic matrix, 2015).
Screen size: about 5,500 compounds; about 2,000 (36%) were called active. About 18% were inconclusive and are not listed. Rule as the data show it: active = normalized growth mostly below about 0.91 (no sharp cut-off); inconclusive = no clear call, values can overlap the other calls; inactive = mostly above about 0.92. Some of the results follow.

Experiment: chemical genetic growth profiling, strain panel (AID 1159580);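 also: tested at 20 µM; growth read once vehicle control cultures reached saturation at 30 °C; 1 = growth at the plate median or of vehicle wells; lower values mean less growth of the strain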
Details: growth OD

Measured: normalized growth

CC1C(=O)OC2C1CCC1(C)C=CC(=O)C3(C)OC213 (stereo unspecified)
inactive: S. cerevisiae deletion strains, locus YAL013W, strain DEP1, hits give low values 0.968 | S. cerevisiae deletion strains, locus YBR021W, strain FUR4, hits give low values 1.01 | S. cerevisiae deletion strains, locus YBR229C, strain ROT2, hits give low values 1.01 | S. cerevisiae deletion strains, locus YCL029C, strain bik1, hits give low values 1.01 | S. cerevisiae deletion strains, locus YDL035C, strain GPR1, hits give low values 1.02 | S. cerevisiae deletion strains, locus YDL074C, strain BRE1, hits give low values 0.974 | S. cerevisiae deletion strains, locus YDL101C, strain DUN1, hits give low values 1 | S. cerevisiae deletion strains, locus YDL134C, strain PPH21, hits give low values 0.999 | S. cerevisiae deletion strains, locus YDL185W, strain tfp1, hits give low values 1.01 | S. cerevisiae deletion strains, locus YDL192W, strain arf1, hits give low values 0.999 | S. cerevisiae deletion strains, locus YDR101C, strain arx1, hits give low values 0.989 | S. cerevisiae deletion strains, locus YDR150W, strain NUM1, hits give low values 1 | S. cerevisiae deletion strains, locus YDR162C, strain NBP2, hits give low values 0.985 | S. cerevisiae deletion strains, locus YDR318W, strain mcm21, hits give low values 1.01 | S. cerevisiae deletion strains, locus YDR388W, hits give low values 1 | S. cerevisiae deletion strains, locus YDR502C, strain sam2, hits give low values 0.985 | S. cerevisiae deletion strains, locus YEL061C, strain CIN8, hits give low values 1.02 | S. cerevisiae deletion strains, locus YER110C, hits give low values 1.01 | S. cerevisiae deletion strains, locus YER155C, strain BEM2, hits give low values 1 | S. cerevisiae deletion strains, locus YER167W, strain BCK2, hits give low values 1.02 | S. cerevisiae deletion strains, locus YGL078C, strain dbp3, hits give low values 1 | S. cerevisiae deletion strains, locus YGL086W, strain mad1, hits give low values 1.01 | S. cerevisiae deletion strains, locus YGL248W, strain PDE1, hits give low values 1.01 | S. cerevisiae deletion strains, locus YGR078C, strain PAC10, hits give low values 0.989 | S. cerevisiae deletion strains, locus YGR135W, strain pre9, hits give low values 0.976 | S. cerevisiae deletion strains, locus YGR229C, strain SMI1, hits give low values 0.999 | S. cerevisiae deletion strains, locus YGR252W, strain gcn5, hits give low values 1.01 | S. cerevisiae deletion strains, locus YHR030C, strain SLT2, hits give low values 1.01 | S. cerevisiae deletion strains, locus YHR079C, strain IRE1 (second series), hits give low values 1.02 | S. cerevisiae deletion strains, locus YHR094C, strain hxt1, hits give low values 0.999 | S. cerevisiae deletion strains, locus YHR129C, strain ARP1, hits give low values 1.02 | S. cerevisiae deletion strains, locus YHR200W, strain rpn10, hits give low values 1 | S. cerevisiae deletion strains, locus YIL066C, strain RNR3, hits give low values 0.999 | S. cerevisiae deletion strains, locus YIL073C, strain SPO22, hits give low values 1.09 | S. cerevisiae deletion strains, locus YIL125W, strain kgd1, hits give low values 1.01 | S. cerevisiae deletion strains, locus YIR030C, strain dcg1, hits give low values 1 | S. cerevisiae deletion strains, locus YJL095W, strain BCK1, hits give low values 0.988 | S. cerevisiae deletion strains, locus YJL134W, strain LCB3, hits give low values 1.01 | S. cerevisiae deletion strains, locus YJL168C, strain set2, hits give low values 1.01 | S. cerevisiae deletion strains, locus YJL187C, strain SWE1 (second series), hits give low values 1.01 | S. cerevisiae deletion strains, locus YJR043C, strain POL32, hits give low values 1.06 | S. cerevisiae deletion strains, locus YJR075W, strain HOC1, hits give low values 1 | S. cerevisiae deletion strains, locus YKL009W, strain mrt4, hits give low values 1.02 | S. cerevisiae deletion strains, locus YKL068W, hits give low values 1 | S. cerevisiae deletion strains, locus YKL085W, strain MDH1 (second series), hits give low values 1.04 | S. cerevisiae deletion strains, locus YKL085W, strain MDH1, hits give low values 1.04 | S. cerevisiae deletion strains, locus YKL190W, strain CNB1, hits give low values 1.01 | S. cerevisiae deletion strains, locus YKR001C, strain vps1, hits give low values 1 | S. cerevisiae deletion strains, locus YLR039C, strain RIC1, hits give low values 1.01 | S. cerevisiae deletion strains, locus YLR058C, strain SHM2, hits give low values 1.01 | S. cerevisiae deletion strains, locus YLR102C, strain apc9, hits give low values 1.01 | S. cerevisiae deletion strains, locus YLR262C, strain YPT6, hits give low values 0.996 | S. cerevisiae deletion strains, locus YLR268W, strain sec22, hits give low values 0.959 | S. cerevisiae deletion strains, locus YLR330W, strain CHS5, hits give low values 1.01 | S. cerevisiae deletion strains, locus YLR342W, strain FKS1 (second series), hits give low values 1.06 | S. cerevisiae deletion strains, locus YLR371W, strain rom2, hits give low values 1.01 | S. cerevisiae deletion strains, locus YLR418C, strain cdc73, hits give low values 0.963 | S. cerevisiae deletion strains, locus YML016C, strain PPZ1, hits give low values 1 | S. cerevisiae deletion strains, locus YML032C, strain rad52, hits give low values 1.01 | S. cerevisiae deletion strains, locus YML124C, strain tub3, hits give low values 1 | S. cerevisiae deletion strains, locus YMR078C, strain ctf18, hits give low values 1 | S. cerevisiae deletion strains, locus YMR223W, strain ubp8, hits give low values 1.01 | S. cerevisiae deletion strains, locus YMR263W, strain SAP30, hits give low values 0.982 | S. cerevisiae deletion strains, locus YMR307W, strain GAS1, hits give low values 1.02 | S. cerevisiae deletion strains, locus YNL067W, strain RPL9B, hits give low values 0.97 | S. cerevisiae deletion strains, locus YNL128W, strain TEP1, hits give low values 1 | S. cerevisiae deletion strains, locus YNL153C, strain GIM3, hits give low values 0.989 | S. cerevisiae deletion strains, locus YNL233W, strain BNI4, hits give low values 1.01 | S. cerevisiae deletion strains, locus YNL250W, strain rad50, hits give low values 0.999 | S. cerevisiae deletion strains, locus YNL271C, strain bni1, hits give low values 1.01 | S. cerevisiae deletion strains, locus YNL298W, strain CLA4, hits give low values 0.99 | S. cerevisiae deletion strains, locus YNL307C, strain MCK1, hits give low values 1.02 | S. cerevisiae deletion strains, locus YNL322C, strain KRE1, hits give low values 1 | S. cerevisiae deletion strains, locus YNR052C, strain pop2, hits give low values 1.02 | S. cerevisiae deletion strains, locus YOL006C, strain TOP1, hits give low values 0.926 | S. cerevisiae deletion strains, locus YOL012C, strain htz1 1.83 | S. cerevisiae deletion strains, locus YOL147C, strain pex11, hits give low values 1.01 | S. cerevisiae deletion strains, locus YOR061W, strain CKA2, hits give low values 1.01 | S. cerevisiae deletion strains, locus YOR069W, strain VPS5, hits give low values 1.01 | S. cerevisiae deletion strains, locus YOR136W, strain idh2, hits give low values 1.01 | S. cerevisiae deletion strains, locus YOR144C, strain elg1, hits give low values 0.997 | S. cerevisiae deletion strains, locus YOR184W, strain ser1, hits give low values 1.01 | S. cerevisiae deletion strains, locus YOR316C, strain cot1, hits give low values 1.01 | S. cerevisiae deletion strains, locus YPL055C, strain LGE1, hits give low values 0.974 | S. cerevisiae deletion strains, locus YPL241C, strain CIN2, hits give low values 1.01 | S. cerevisiae deletion strains, locus YPR119W, strain clb2, hits give low values 0.996 | S. cerevisiae deletion strains, locus YPR141C, strain kar3, hits give low values 0.998 | S. cerevisiae deletion strains, locus YPR163C, strain tif3, hits give low values 1.01 | S. cerevisiae deletion strains, locus YPR167C, strain met16, hits give low values 1 | S. cerevisiae deletion strains, strain wtn01, hits give low values 0.996 | S. cerevisiae strains, strain wild type, hits give low values 1.01
